Where “and” joins values, the source holds several entries; their conditions need not be identical. Identical values can stand only once. Records with an inconclusive call do not appear. Some compounds were tested as several samples or in several runs, with calls that do not always agree. Calls of active or inactive are those of the source. How the source made its calls: active means hit-call score of the fitted dose curve at least 0.9, where 1 is the maximum; inconclusive means response in the unintended direction; inactive means score below 0.9.
biological target: Cellular tumor antigen p53 (Homo sapiens) (UniProt P04637); assay: TOX21_p53_BLA_p3_ratio: Tox21 HCT-116 p53 Agonism Beta-lactamase Assay, Ratio, Phase 3 (AID 2283596)
Source text: TOX21_p53_BLA_p3 is a cell-based, single-readout assay that uses HCT116, a human intestinal cell line, […] in a 1536-well plate.TOX21_p53_BLA_p3_ratio is an assay readout measuring reporter gene via receptor activity and designed using inducible reporter (beta lactamase induction) detected with GAL4 b-lactamase reporter gene. The signal is derived from the ratio of cleaved (ch2) to uncleaved (ch1) reporter gene substrate used as the measure of target activity.Data from the assay component TOX21_p53_BLA_p3_ratio was analyzed into 1 assay endpoint. This assay endpoint, TOX21_p53_BLA_p3_ratio, was analyzed in the positive analysis fitting direction relative to DMSO as the negative control and baseline of activity. Using a type of inducible reporter, gain-of-signal activity can be used to understand changes in the reporter gene as they relate to the gene TP53. Furthermore, this assay endpoint can be referred to as a primary readout, because this assay has produced multiple assay endpoints where this ratio serves a reporter gene function to understand target activity. To generalize the intended target to other relatable targets, this assay endpoint is annotated to the DNA binding intended target family, where the subfamily is tumor suppressor.
Thawing Method: Place 14 mL of pre-warmed thaw medium into a 15 mL of conical tub. Remove the vial of cells to be thawed from liquid nitrogen and thaw rapidly by placing at 37C in a water bath with gentle agitation for 1-2 minutes. Decontaminate the vial by wiping with 70% ethanol before opening in a biological safety cabinet. Transfer the vial contents drop-wise into 14 mL of thaw medium in a sterile 15-mL conical tub. Centrifuge cells at 900 rpm for 4 minutes and resuspend in thaw medium. Transfer contents to the T75 tissue culture flask containing Thaw Medium and place flask in a humidified 37C/5% CO2 incubator. Switch to growth medium at first passage.Propagation Method: Aspirate medium, rinse once in DPBS, add 0.25% Trypsin/EDTA and swirl to coat the cell evenly. Add an equal volume of Growth Medium to inactivate Trypsin after 2-3 minutes incubation at 37C. Centrifuge cells at 900 rpm for 4 minutes and resuspend in growth medium. Cell should be passage or fed at least twice a week.Assay Protocol: Harvest cells from culture in growth medium and resuspend in assay medium. 2.2 Dispense 4000 cells/5 uL/well into 1536-well black/clear bottom plates using a Multidrop dispenser. After the cells were incubated at 37C for 5 hours, 23 nL of compounds dissolved in DMSO were transferred to the assay plate by a PinTool resulting in a 217-fold dilution. Incubate the plates for 16 hours at 37C, 5% CO2. Add 1 uL of 6X LiveBLAzer FRET B/G (CCF4-AM) Substrate Mixture to each well using a BioRAPTR dispenser and incubate the plates at room temperature for 2 hours. Measure fluorescence intensity at 460 and 530 nm emission and 405 nm excitation by an Envision detector. Data is expressed as the ratio of 460nm/530nm emissions. Add 4 uL of Cell-titer Glo to each well using BioRAPTR and incubate the plates at room temperature for 2 hours. Measure fluorescence intensity by a VewLux plate reader.

Sequence of Cellular tumor antigen p53 (Homo sapiens) (P04637 whole entry, looked up, the tested form may be a part): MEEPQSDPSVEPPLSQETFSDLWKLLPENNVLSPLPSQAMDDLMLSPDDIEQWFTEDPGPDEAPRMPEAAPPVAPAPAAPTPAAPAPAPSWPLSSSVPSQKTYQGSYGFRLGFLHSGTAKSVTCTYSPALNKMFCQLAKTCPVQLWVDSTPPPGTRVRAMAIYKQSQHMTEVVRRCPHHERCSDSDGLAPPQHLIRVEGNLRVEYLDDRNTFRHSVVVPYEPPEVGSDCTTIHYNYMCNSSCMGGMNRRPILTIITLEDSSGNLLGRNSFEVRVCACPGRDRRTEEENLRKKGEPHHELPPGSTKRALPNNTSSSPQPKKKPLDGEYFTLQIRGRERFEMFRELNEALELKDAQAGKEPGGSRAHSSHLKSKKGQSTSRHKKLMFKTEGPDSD

Compound	AC50	outcome
CCN(CC)CCNc1ccc(CNC=O)c2sc3ccc(OC)cc3c(=O)c12	18.7 µM (active)	–
CC#C[C@]1(O)CC[C@H]2[C@@H]3CCC4=CC(=O)CCC4=C3[C@@H](c3ccc(N(C)C)cc3)C[C@@]21C	20.1 µM (active)	inactive
COc1ccc([N+](=O)[O-])cc1N	–	inactive
CCCOc1sc(C(=O)N2CCC(c3cc(CN)ccc3F)CC2)c(C)c1Br	80.4 µM (active)	–
O=C(OCCOCCOC(=O)c1ccccc1)c1ccccc1	–	inactive
OC1CCCCC1	–	inactive
CC[C@H](c1ccc(O)cc1)[C@@H](CC)c1ccc(O)cc1	14.4 µM (active)	inactive
CN1CCN(c2ccccc2/C=C2\SCCN(c3ccc(Cl)c(Cl)c3)C2=O)CC1	–	inactive
COCC(C)O (stereo not given)	–	inactive
c1ccc2cc3c(ccc4ccccc43)cc2c1	–	inactive
CCc1nn(C2CCCCC2)c2cc(C3(C#N)CCC(C(=O)O)CC3)ccc12 (stereo not given)	73.5 µM (active)	–
NC(=O)N1C(=O)C(C(=O)c2cc(Cl)cs2)c2cc(F)c(Cl)cc21 (stereo not given)	2.59 µM (active)	–
CC1=C(/C=C/C(C)=C/C=C/C(C)=C/C(=O)O)C(C)(C)CCC1	85.7 µM (active)	inactive
CC(C)(C)CC(C)(C)c1ccc(O)c(-n2nc3ccccc3n2)c1	–	inactive
Cc1cc(C)c(O)c(C)c1	–	inactive
CCc1ccc(CCOc2ccc(CC3SC(=O)NC3=O)cc2)nc1 (stereo not given)	–	inactive
Nc1cccc2c(N)cccc12	–	inactive
OCCC(F)(F)C(F)(F)C(F)(F)C(F)(F)C(F)(F)C(F)(F)C(F)(F)C(F)(F)F	–	inactive

Compound	AC50	outcome
c1ccc2c(c1)Cc1ccccc1-2	–	inactive
O=c1c(-c2ccc(O)cc2)coc2cc(O)ccc12	–	inactive
CC(O)C(=O)O (stereo not given)	–	inactive
Oc1cc2ccccc2c2ccccc12	13.6 µM (active)	–
CCCCCCCCCCCCCC[N+](C)(C)C	39.8 µM (active) and 14.6 µM (active)	inactive
CCCCCCC(=O)O	–	inactive
c1ccc2c(c1)ccc1ccccc12	–	inactive
NC(=O)N(O)[C@@H]1C=C[C@H](Oc2cccc(Oc3ccc(F)cc3)c2)C1	–	inactive
CN(C)C=O	–	inactive
CC(=O)CC(C)(C)O	–	inactive
Oc1cccc(O)c1	–	inactive
O=[N+]([O-])c1ccc(O)cc1	–	inactive
CC(C)(C)c1cccc(C(C)(C)C)c1O	–	inactive
Cc1cc(CCN2CCN(c3nsc4ccccc34)CC2)cc2c1NC(=O)CC2(C)C	–	inactive
O=C(O)Cc1cc(I)c(Oc2cc(I)c(O)c(I)c2)c(I)c1	28.2 µM (active)	–
Cc1oc(-c2ccccc2)nc1CCOc1ccc(C[C@H](Nc2ccccc2C(=O)c2ccccc2)C(=O)O)cc1	39.9 µM (active)	–
COC(=O)CCCCC(=O)OC	–	inactive
CC(C)(C)c1ccc(O)c(C(C)(C)C)c1	77.4 µM (active) and 79.4 µM (active)	–

Reference: PubChem BioAssay (EPA / NIEHS)
